Reference: PubChem BioAssay

Assay: blood-stage malaria parasite viability loss – strain 3D7, DAPI fluorescence, 100 nL, primary screen (AID 1184);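 note: parasites grown inside human red blood cells in medium with human serum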
Conditions: P. falciparum 3D7 growth, 3 d, higher = more signal

Structure (SMILES)	z-score
CC(=O)OCC1C2CC[C@H]3C(OCc4ccc(F)cc4C(F)(F)F)OC[C@]4(C)[C@H]3C2=C(CN4C(=O)OC(C)(C)C)[C@H](C)C1COC(C)=O (stereo partly drawn)	-1.22
O=C1[C@H]2C=C(I)[C@H](C[C@@H]2c2ccccc2)[C@@]12CO2	1.46
NC(=O)N1C(=O)C2C(C1=O)C1C=C(CCCO)C2C(c2ccc(CN3CCCC3)cc2)N1Cc1sc2ccccc2c1Cl (stereo not drawn)	-0.44
CCCCC(=C=CC[C@H](O)c1ccc(CO)o1)CCO	1.13
O=C(NCC(O)CO)C1N=C(c2ccc(OCCCO)cc2)N(c2ccccc2)O1 (stereo not drawn)	-0.284
CCCCCC1=C2CNC(CC(C)C)(C(=O)OC)C=C2C(C)C1=O (stereo not drawn)	-0.282
COc1ccc([Si](C)(C)[C@H]2[C@H](CC(=O)N3CCC[C@H]3CO)O[C@@]3(C(=O)N(Cc4ccc(N5CCCCC5=O)cc4)c4ccccc43)[C@@H]2C)cc1	-1.64
CN(C)CCCCNC(=O)[C@H]1C[C@H]2C(=O)N3CCC[C@H]3C(=O)N2[C@H]1c1cccc(OCCO)c1	0.0172
C=CCC(OC(C)=O)[C@@H]1[C@@H](N(Cc2ccc(-c3ccccc3)cc2)C(=O)c2cccc3ccccc23)c2cc(OCCCO)ccc2N1C(=O)Cc1ccc(OC)cc1 (stereo partly drawn)	-1.38
COc1ccc(C(=O)Nc2ccc3c(c2)[C@@]2(O[C@H](CCO)[C@@H]([Si](C)(C)c4ccc(OC)cc4)[C@@H]2C)C(=O)N3Cc2ccccc2)cc1	-2.89
CCOC(=O)C1=CCC(c2cc3ccccc3[nH]2)N(CCN2CC(C(=O)OCC)=CCC2c2cc3ccccc3[nH]2)C1 (stereo not drawn)	-1.51
CCCC[C@H]1OB(O)C[C@H]2C1=C(COc1ccccc1)C[C@H]1C(=O)C=CC(=O)[C@H]12	-0.948
C=CCNC(=O)[C@H]1[C@@H]2C(=O)O[C@@H](c3ccccc3)[C@@H](c3ccccc3)N2[C@@H](c2ccc(OCCO)cc2)[C@]12C(=O)Nc1ccccc12	-0.541
O=C(NCc1ccccc1)[C@@H]1c2ccccc2C(=O)N(Cc2cc(C(F)(F)F)cc(C(F)(F)F)c2)[C@H]1c1ccc(CO)cc1	-1.2
CN1C(=O)C2C(C3CC3)C=C3CN(Cc4cccc(Cl)c4)[C@@H]([C@@H](O)Cc4ccccc4)C3C2C1=O (stereo partly drawn)	-0.185
COc1ccc([Si](C)(C)[C@@H]2[C@@H](CC(=O)N3Cc4ccccc4C[C@H]3CO)O[C@]3(C(=O)N(Cc4cccc(N5CCOC5=O)c4)c4ccccc43)[C@H]2C)cc1	-2.83
C=C(COC)/C(=C/C[C@@H](OC(C)=O)c1ccccc1OCCO)c1cnc2ccccc2c1	-2.92
C=CCN1C(=O)[C@@]2(O[C@@H](CCn3cc([C@H](O)c4ccccc4)nn3)[C@H]([Si](C)(C)c3ccc(OC)cc3)[C@H]2C)c2cc(N3C(=O)c4cccc5cccc3c45)ccc21	-0.816
COc1ccc(C(O)C2C=CC3C(=O)N(c4ccccc4)C(=O)C3N2Nc2ccc([N+](=O)[O-])cc2)c2ccccc12 (stereo not drawn)	-1.32
C=C(CCCC)/C(=C/C[C@H](OC(=O)c1ccncc1)c1ccc(OCCO)cc1)c1cnc2ccccc2c1	-2.94
CO[C@H]1O[C@H](CO)[C@@H](OC(=O)Nc2ccc3c(c2)OCO3)[C@H](OC(=O)Nc2ccccc2-c2ccccc2)[C@H]1OC(=O)Nc1ccccc1-c1ccccc1	-1.92
CC1CC/C=C\[C@H]2OC34C=CCN(c5ccc(Cl)cc5)C(=O)[C@H]3N(CCCCCCO)C(=O)[C@]4(C)C2C(=O)O1 (stereo partly drawn)	0.955
O=C1NC(=O)C2C1C=CC(C(O)c1ccc([N+](=O)[O-])cc1)N2Nc1ccccn1 (stereo not drawn)	1.21
O=C(N1CCOCC1)[C@@]1(Cc2ccccc2)COC(c2ccc(OCCCO)cc2)=N1	-1.99
C=CCC(OC(C)=O)[C@@H]1[C@@H](N(Cc2cccc3ccccc23)C(=O)Cc2ccc(OC)cc2)c2cc(OCCCO)ccc2N1C(=O)Cc1ccc2ccccc2c1 (stereo partly drawn)	-1.91
COC(=O)C(CC#Cc1ccc2c(c1)[C@]1(C(=O)N2)[C@H](c2ccc(OCCO)cc2)N2[C@H](c3ccccc3)[C@H](c3ccccc3)OC(=O)[C@H]2[C@@H]1C(=O)N1CCCCCCC1)C(=O)OC	-2.24
COCCCN1C(=O)[C@@]2(c3ccc([N+](=O)[O-])cc3)CC(=O)N(CC34CC5CC(CC(C5)C3)C4)[C@@H]2c2ccc(CO)cc21	-0.243
CO[C@H]1O[C@H](CO)[C@@H](OC(=O)Nc2ccccc2-c2ccccc2)[C@H](OC(=O)Nc2ccccc2)[C@H]1OC(=O)Nc1ccccc1	-2.14
